Assay outcomes: PubChem, National Center for Advancing Translational Sciences (NCATS)
Only some compounds are listed: those with a hit (about 2.4% of all), similar ones and a draw of the others.
POLH inh: qHTS for Inhibitors of Polymerase Eta | DNA polymerase eta (Homo sapiens), Q9Y253 | recombinant Pol eta, fluorescent DNA replication assay | Potency, µM (doses to about 114 µM), without a hit: at the highest dose activity change, negative = inhibition, actives largely listed as inhibitors | 390,000 tested, 1.2% active; also: % is scaled to controls: 0 for no effect and ±100 for the full control effect
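Pol eta (10 nM) was preincubated with compounds for 15 min at room temperature, after which fluorescent replication substrate (50 nM final) was added to start the reaction. Fluorescence was read kinetically at 0 and 10 min.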
WRN helicase inh: qHTS for Inhibitors of WRN Helicase; Bifunctional 3'-5' exonuclease/ATP-dependent helicase WRN (Homo sapiens), Q14191; WRN helicase unwinding, fluorescent forked duplex, kinetic; Potency, µM (highest dose often 114 µM), inactives show top-dose activity change, negative = inhibition, usual class: inhibitors; 360,000 tested, 0.46% active; also: % is scaled to controls: 0 for no effect and ±100 for the full control effect; nearly all actives have a fitted effect of over 55% in size
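WRN at 20 nM final preincubated with compound 15 min at room temperature; reaction started with 100 nM fluorophore/quencher forked duplex oligonucleotide and 2 mM ATP final. Unwinding followed kinetically by red fluorescence (ex 525, em 598 nm).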
Pol kappa inh: qHTS for Inhibitors of Polymerase Kappa; DNA polymerase kappa (Homo sapiens), Q9UBT6; purified Pol kappa, fluorescent DNA synthesis assay, 10 min; Potency, µM (top dose mostly 107 µM), for inactives: at the top dose activity, negative = inhibition, usual class: inhibitors; 400,000 tested, 0.53% active; AID 588579, 2011; also: % is scaled to controls: 0 for no effect and ±100 for the full control effect
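Fluorescent qHTS in 1536-well format: enzyme (10 nM) and compound sat 15 min at room temperature before 50 nM substrate (final) was added. Signal taken at 0 and 10 min; no-enzyme buffer wells were negative controls.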
Pol beta inh: qHTS Assay for Inhibitors of DNA Polymerase Beta; P06746; 340,000 tested, 1.3% active; Pol beta primer extension/strand displacement, fluorescence kinetic; Potency, µM (doses to about 114 µM), for inactives: top-dose activity change, negative = inhibition, hits mostly inhibitors; also: % is scaled to controls: 0 for no effect and ±100 for the full control effect
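Human Pol beta at 10 nM; strand-displacement substrate 50 nM final. Compound exposure 15 min at room temperature before start, reaction 10 min at room temperature.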
FEN1 inhibitor: qHTS Assay for the Inhibitors of Human Flap endonuclease 1 (FEN1); Recombinant FEN1 flap cleavage, fluorescence, 15 min; Potency, µM (titrated, usually from 114 µM), inactives show at the highest dose activity change, negative = inhibition, most hits filed as inhibitors; 390,000 tested, 0.35% active; AID 588795, 2011; also: % is scaled to controls: 0 for no effect and ±100 for the full control effect; nearly all actives have a fitted effect of over 65% in size
Target sequence (P39748 whole entry, looked up): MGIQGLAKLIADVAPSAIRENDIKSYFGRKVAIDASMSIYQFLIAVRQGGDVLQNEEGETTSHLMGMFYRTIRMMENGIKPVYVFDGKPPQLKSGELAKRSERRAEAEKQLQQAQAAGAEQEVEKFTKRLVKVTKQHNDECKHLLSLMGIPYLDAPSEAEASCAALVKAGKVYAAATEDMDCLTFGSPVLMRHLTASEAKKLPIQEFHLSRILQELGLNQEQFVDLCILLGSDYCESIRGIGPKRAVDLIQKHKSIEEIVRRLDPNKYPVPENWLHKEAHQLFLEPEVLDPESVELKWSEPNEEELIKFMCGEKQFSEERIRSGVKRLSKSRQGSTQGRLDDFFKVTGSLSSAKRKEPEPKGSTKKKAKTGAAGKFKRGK
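Quantitative HTS format: each compound was titrated, incubated with 10 nM nuclease for 15 min at room temperature, then challenged with flap substrate at 50 nM final. Signal change over 15 min gave concentration–effect curves.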
Pol iota inh: qHTS for Inhibitors of Polymerase Iota; DNA polymerase iota (Homo sapiens), Q9UNA4; Pol iota fluorescent replication assay, 10 min; Potency, µM (highest dose often 115 µM), without a hit: top-dose activity, negative = inhibition, usual class: inhibitors; 390,000 tested, 1% active
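Pol iota at 10 nM preincubated 15 min with compounds at room temperature; reaction started with fluorescent substrate, 50 nM final. Fluorescence read kinetically at 0 and 10 min; buffer-only wells as negative control.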
The depositor's hits bear a star; ? = inconclusive; / = no result given; ! = a repeat was not active; [ ] = another dose, or the depositor's remark. Calls follow the shape of the dose curve; as a rule, active = well fitted curve in the direction sought with a large enough effect; inconclusive = small, poorly fitted or top-dose-only effect, or another doubt; inactive = no such curve, though single readings can be large; an effect the other way counts as inactive or inconclusive. Potency is read from the fitted curve at half-maximal effect.

SMILES	POLH inh	WRN helicase inh	Pol kappa inh	Pol beta inh	FEN1 inhibitor	Pol iota inh
COCc1c(C(=O)N2CCc3ccccc32)oc2ccccc12	-98%	-2%[11.6 µM]	?	-11%	-13%	79µM*
O=c1cc(-c2ccccc2)oc2c(O)c(O)ccc12	/	/	8.9µM*	/	/	/
O=C1C=CC(=O)N1CCCCCCN1C(=O)C=CC1=O	?	20µM*	-16%	0%	-16%	-37%
CCOCc1nnc(NC(=O)c2ccco2)s1	-18%	-3%	-7%	4%	12%	11%
CCc1cnc2c(c1SCC(=O)c1ccc(Cl)cc1)c(=O)n(C)c(=O)n2C	-3%	/	-4%[60.1 µM]	7%	11%	-4%
Cc1cc(OC(C)C(=O)N2CCC(c3nc4ccccc4o3)CC2)ccc1Cl (centres undefined)	-17%	/	-3%	0%	-21%	26%
COc1cc2c(NC3CCN(C)CC3)nc(N3CCCN(C)CC3)nc2cc1OCCCCCCN(C)C	/	/	-10%	/	22µM*	?
N=C(N)N1Cc2ccccc2C(O)C1 (centres undefined)	/	/	4%[60.1 µM]	/	/	/
COc1ncc2nc(-c3cccs3)c(=O)n(-c3ccccc3)c2n1	/	/	-1%[60.1 µM]	/	/	/
COc1ccccc1N1CCN(S(=O)(=O)CCNC(=O)C(c2ccccc2)c2ccccc2)CC1	-16%	/	-7%[60.1 µM]	-12%	-10%	-3%
CCOC(=O)CSC1=NC(=O)/C(=C/c2ccc(OC)cc2)S1	-2%	50µM*	-3%	1%	-9%	11%
COc1cc(/C=C2\SC(=S)N(C(C(=O)O)c3ccccc3)C2=O)cc(OC)c1OC (centres undefined)	12%	-15%	-6%	0%	-13%	?
O=C(N/N=C/c1ccc(O)cc1O)c1ccc(NC(=O)C2CCCCC2)cc1	35µM*	-5%[11.6 µM]	-8%	-5%	5%	?
Cc1ccc(CCNc2nc3c(S(=O)(=O)c4ccc(C)cc4)nnn3c3ccsc23)cc1	-19%	/	-2%	-6%	7%	8%
Cc1cccc(C(=O)Nc2ccccc2OCc2cc(=O)n3c(C)csc3n2)c1	-8%	/	-7%	83%	-2%	20%
COc1ccc2c(c1)OC/C(=C/c1ccc(O)c(O)c1)C2=O	/	/	-9%[60.1 µM]	/	/	/
C[C@]12CCC(=O)C=C1CC[C@@H]1[C@@H]2[C@@H](O)C[C@@]2(C)[C@H]1CC[C@]2(O)C(=O)COP(=O)(O)O	/	/	-6%[19.4 µM]	/	/	/
CC1(C)CC[C@]2(C(=O)n3ccnc3)CC[C@]3(C)[C@H](C(=O)C=C4[C@@]5(C)C=C(C#N)C(=O)C(C)(C)[C@@H]5CC[C@]43C)[C@@H]2C1	3.5µM*	?	-10%	/	?	14µM*
O=C(O)COc1ccc(Br)cc1/C=N/O	11µM*	-9%[57.1 µM]	-27%	25µM*	-5%	?
CSc1nc(C)c2c(n1)N(c1ccc(F)cc1)CC2	-17%	-6%	-13%	40%	5%	14%
Cc1ccc2occ(CC(=O)Nc3nnc(C(C)C)s3)c2c1	-3%	/	17%	20%	3%	79µM*
Cc1nnc(NC(=O)c2nc(S(=O)(=O)Cc3ccccc3C)ncc2Cl)s1	56µM*	6%	-16%	?	2%	?
Cc1cc(F)ccc1-n1nnc(C(N)=O)c1C	-10%	/	-21%	0%	-11%	31%
COc1cc2ccc(=O)oc2c(O)c1O	-4%	-14%	50µM*	/	8.9µM*	?
C=CC(C)n1c(Br)nc2c1c(=O)[nH]c(=O)n2C (centres undefined)	-19%	0%	-5%	1%	9%	66%
SMILES	POLH inh	WRN helicase inh	Pol kappa inh	Pol beta inh	FEN1 inhibitor	Pol iota inh
O=C(NCCCN1CCCCCC1)c1cc2c(=O)oc3ccccc3c2s1	-6%	-12%	-40%	-11%	71µM*	50µM*
Cc1onc(-c2ccccc2)c1C(=O)Nc1nnc(COc2ccc(Cl)cc2)s1	-5%	56µM*	-14%	-10%	-1%	-7%
Cc1ccccc1Nc1nn2c(=O)c3ccc(C(=O)NCc4cccs4)cc3nc2s1	?	/	-1%[60.1 µM]	20µM*	9%	79µM*
C[n+]1c(/C=C/c2ccc(O)cc2)ccc2ccccc21	-26%	-22%	-29%	16µM*	?	?
Cc1ccc(O)c(C2=Nc3ccccc3N=C(c3cccc(F)c3)C2)c1	/	/	-40%	30%	?	89µM*
COCCCNC(=O)c1c[nH]c2ccc(S(=O)(=O)N(C)c3ccccc3C)cc2c1=O	-25%	1%[57.1 µM]	0%	1%	11%	53%
C=CCc1cccc2cc(-c3nc4ccc(C)cc4[nH]3)c(=O)oc12	/	/	-7%[60.1 µM]	7%	?	?
N#Cc1c(-c2ccccc2)cc(-c2ccco2)c(C#N)c1N	/	/	/	40µM*	/	/
Cc1cc(C)c2nc(Cl)c(CN(Cc3ccco3)C(=O)Nc3ccccc3C)cc2c1	-7%	-13%	-8%	1%	-3%	89µM*
CN(C)S(=O)(=O)c1cccc(-c2nn(-c3ccccc3)cc2/C=C2\SC(=S)NC2=O)c1	14µM*	50µM*	?	20µM*	?	?
Cc1ccc(Cl)cc1NC(=O)Cn1c(=O)n(CCC(=O)NCc2ccc3c(c2)OCO3)c(=O)c2sccc21	-25%	/	-12%	14µM*	-14%	-14%
O=C(O)CSc1nc2sc3c(c2c(=O)n1Cc1ccccc1)CCCCC3	-12%	-3%	-5%	0%	-6%	37%
CCOc1ccc(NC(=O)Cn2c(=O)n(Cc3ccccc3)c(=O)c3c4c(sc32)CN(C(C)=O)CC4)cc1	-25%	/	-3%	12%	-5%	30%
Cc1cc(SCC(=O)c2ccc3c(c2)OCO3)nc2ccccc12	-8%	-20%	-17%	0%	-15%	-1%
c1ccc2nc3c(cc2c1)CCCC3	/	/	-26%	/	5%	-5%
CC(C(=O)Nc1ccc(O)cc1C(=O)O)N1C(=O)/C(=C\c2cccs2)SC1=S (centres undefined)	22µM*	-4%[11.6 µM]	?	?	-24%	?
